Screening data from PubChem BioAssay.
ClpP mod: qHTS Assay for Activators of ClpP; purified B. subtilis ClpP, FRET peptide cleavage, 20 min; Potency, µM (top dose mostly 57.5 µM), without a hit: top-dose activity change, negative = active; 340,000 tested, 1.9% active; active means well fitted falling curve with a large enough effect; inconclusive means small, poorly fitted or top-dose-only effect; inactive means no such curve, though single readings can be large or run the other way; further: potency means the concentration at half of the fitted maximal effect; the source files actives as falling curves though it sought activators and does not explain the sign; nearly all actives have a fitted effect of over 65% in size
Target sequence (P80244 whole entry, looked up): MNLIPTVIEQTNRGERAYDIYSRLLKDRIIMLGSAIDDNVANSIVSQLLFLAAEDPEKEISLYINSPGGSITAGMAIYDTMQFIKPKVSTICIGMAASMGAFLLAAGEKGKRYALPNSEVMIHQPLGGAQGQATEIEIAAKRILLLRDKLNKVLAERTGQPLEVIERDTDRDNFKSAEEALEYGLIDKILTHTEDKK
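FRET quenching reversal measured ClpP activation: 10 microg/mL B. subtilis ClpP at pH 8 with the FRET-FV decapeptide, read at 430 nm after 320 nm excitation. The 20-min minus 0-min signal was scaled between DMSO/no-enzyme wells and ADEP (5.8 microM final).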
HEK293 tox: qHTS of GLP-1 Receptor Inverse Agonists: Cytotox Screen; HEK293 cAMP-luciferase reporter cells, luminescence, 24 h; Potency, µM (titrated, usually from 38.3 µM), for inactives: top-dose activity change, negative = inhibition, most hits filed as inhibitors; 410,000 tested, 0.13% active;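 further: loss of luciferase light is scored as toxicity; potency means the concentration at half of the fitted maximal effect; on the % scale 0 is the no-effect control and ±100 the full control effect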
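Cells in DMEM/10% Nu serum/1% pen-strep, 1536-well format. Pre-incubated 12 h, dosed with 23 nL compound, incubated a further 24 h. Luciferase detection, 12 min at room temp, luminescence.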
GLP-1R inv ag: qHTS of GLP-1 Receptor Inverse Agonists (Inhibition Mode). Glucagon-like peptide 1 receptor (Homo sapiens), P43220. HEK293 GLP-1R CRE-luciferase, luminescence, 24 h; GLP-1R form is constitutively active. Potency, µM (top dose mostly 38.3 µM), without a hit: at the top dose activity change, negative = inhibition, hits mostly inhibitors. 410,000 tested, 1.6% active. AID 624417, 2012; further: potency means the concentration at half of the fitted maximal effect; on the % scale 0 is the no-effect control and ±100 the full control effect; nearly all actives have a fitted effect of over 55% in size
Target sequence (P43220 whole entry, looked up): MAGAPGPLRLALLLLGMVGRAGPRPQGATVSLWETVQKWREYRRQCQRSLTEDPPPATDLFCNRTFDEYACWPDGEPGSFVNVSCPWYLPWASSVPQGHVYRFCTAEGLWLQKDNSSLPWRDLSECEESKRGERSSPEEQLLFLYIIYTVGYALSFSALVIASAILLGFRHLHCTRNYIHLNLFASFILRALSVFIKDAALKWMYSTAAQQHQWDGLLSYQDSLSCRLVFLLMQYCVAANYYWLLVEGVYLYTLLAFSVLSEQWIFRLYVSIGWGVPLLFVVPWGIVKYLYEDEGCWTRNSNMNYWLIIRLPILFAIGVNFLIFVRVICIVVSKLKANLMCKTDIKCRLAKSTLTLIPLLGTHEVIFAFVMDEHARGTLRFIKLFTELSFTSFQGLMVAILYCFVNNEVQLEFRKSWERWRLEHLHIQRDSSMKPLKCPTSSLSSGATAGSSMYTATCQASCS
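HEK293 cells stably co-expressing a cAMP-responsive luciferase reporter and constitutively active GLP-1R were seeded, incubated 12 h, then exposed to compounds for 24 h at 37 C. Luminescence was read 12 min after detection reagent; inverse agonists lower signal.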
p53 reactivator: qHTS assay for re-activators of p53 using a Luc reporter; AID 504706, 2011; H1299 p53-A138V BP100-luciferase reporter, luminescence, 24 h; Potency, µM (top dose mostly 92.2 µM), for inactives: at the highest dose activity change, positive = activation, usual class: activators; 320,000 tested, 0.063% active; further: potency means the concentration at half of the fitted maximal effect; % of control where 0% means no effect; nearly all actives have a fitted effect of over 45% in size
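H1299 (p53-null), stable ts p53-A138V + BP100-Luc; 1000 cells/well, Opti-MEM/10% FBS; cpd 4 pt, 1:5; 24 h, 37 deg C, 5% CO2; detection reagent 10 min RT; luminescence.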
GLP1R ag: qHTS of GLP-1 Receptor Agonists | Glucagon-like peptide 1 receptor (Homo sapiens), P43220 | HEK293 GLP-1R CRE-luciferase, luminescence, 4-6 h; cells express a hypersensitive GLP-1R form | Potency, µM (top dose mostly 45.6 µM), inactives show top-dose activation, actives largely listed as activators | 380,000 tested, 0.007% active; further: potency means the concentration at half of the fitted maximal effect; % of control where 0% means no effect
LDHA block: qHTS assay for inhibitors of human lactate dehydrogenase | purified LDHA, NADH/diaphorase-resazurin fluorescence; hits give low values | activity change, % (values are at about 110 or 230 µM) | 480,000 tested, 0.15% active; in the data active means activity change below about -30%; inconclusive means mostly about -25% to -30%;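 further: plate controls were DMSO wells for no effect and wells without enzyme for full effect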
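Human LDH5 (2 nM) was incubated with 0.06 mM NADH and 0.2 mM pyruvate for 5 min at room temperature in Tris pH 7.4. Remaining NADH was coupled through diaphorase/resazurin, and resorufin fluorescence was read at 0 and 20 min.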
An asterisk follows results filed as active; u = inconclusive; x = no result given; [ ] = another dose, or the depositor's remark. Hits are enriched below; roughly 2.9% of the tested compounds scored in any of these assays. Unless noted, the call rests on the fitted dose curve; in most records, active means well fitted curve in the direction sought with a large enough effect; inconclusive means small, poorly fitted or top-dose-only effect, or another doubt; inactive means no such curve, though single readings can be large; an effect the other way counts as inactive or inconclusive.

SMILES	ClpP mod	HEK293 tox	GLP-1R inv ag	p53 reactivator	GLP1R ag	LDHA block
COc1ccc(C(=O)Nc2cc(C(=O)NCCc3ccccc3)ccc2Cl)cc1	1%	u	u	u	3%	-5
Cc1nc(CCNC(=O)CC2C(=O)NCCN2CC(C)(C)C)nc2c1CCC2 (centres undefined)	-10%	-1%	6%	x	-19%	5
CC(=O)Oc1ccc(C(=O)Nc2cccc(C(=O)c3ccc(C)c(C)c3)c2)cc1	-2%	u	13µM*	-12%	2%	-4
Cc1cc(/C=N/n2cnnc2)c(C)n1-c1ccccc1	1%	-6%	20%	8%	8%	0
c1ccc(Nc2nc(NCc3ccco3)c3ccccc3n2)cc1	0%	u	2.2µM*	4%	-9%	-1
c1ccc(COc2ccc(OCCCN3CCCCC3)cc2)cc1	-4%	-8%	u	u	1%	-23
CCOC(=O)C1=CCN(S(=O)(=O)c2ccccc2)C1c1ccc(Cl)cc1 (centres undefined)	0%	1%	-21%	x	12%	-5
COc1ccccc1/C=C/CN1CCCC(CO)(Cc2cccc(Cl)c2)C1 (centres undefined)	x	u	11µM*	-1%	13%	-3
CCOc1ccc(/C=C/C(=O)Nc2ccc3nc(N(CC)CC)cc(C)c3c2)cc1OC	0%	-25%	u	x	x	0
Cc1c(C(=O)NCCSCc2cccc(C(F)(F)F)c2)cnn1-c1ccc(Cl)cc1	x	-4%	5µM*	2%	15%	-2
Cc1ccc2oc3c(SCc4nc5ccccc5[nH]4)nc(C)nc3c2c1	x	x	x	3%	0%	-16
COc1ccc(-n2c(SCC(=O)Nc3ccccc3OC)nc(O)cc2=O)cc1	35µM*	10%	10%	-2%	1%	-12
OC(CN1CCCC1)Cn1ccc2ccccc21 (centres undefined)	-3%	23%	9%	2%	0%	-5
Cc1cc(NC(=O)C2CCN(S(=O)(=O)c3cccs3)CC2)no1	0%	19%	3%	-9%	0%	-3
CC(C)C1C(=O)N(Cc2cn(Cc3ccco3)nn2)CCS(=O)(=O)N1Cc1ccc(-c2ccc(Cl)cc2)cc1 (centres undefined)	-6%	u	4µM*	x	4%	-1
COc1ccc2cc(C(=O)N/N=C/c3sc4ccccc4c3O)ccc2c1	-18%	22%	u	u	-6%	0
CCOC(=O)C1CCCc2c1[nH]c1ccc(Cl)cc21 (centres undefined)	x	1%	u	-3%	0%	5
CCOC(=O)c1cc2c(=O)n3ccccc3nc2n(Cc2ccccc2)c1=N	16µM*	196%	14%	4%	-1%	1
O=C(Nc1ccc2nn(-c3ccccc3)nc2c1)c1ccco1	32µM*	7%	9%	u	5%	-7
COc1ccc(-n2ccn(Cc3ccc(C)cc3)c(=O)c2=O)cc1OC	-4%	5%	11%	x	x	-7
O=C(NCC1CCCO1)c1cn(Cc2ccccc2)nc1-c1ccccc1 (centres undefined)	2%	-11%	2%	4%	-7%	-2
Cc1csc(NC(=O)c2cc(=O)[nH]c3ccccc23)n1	-25%	-6%	11%	0%	-8%	-4
Cc1cc(NC(=O)COC(=O)c2ccc(OC(F)(F)F)cc2)no1	1%	-15%	1%	7%	-29%	-6
CCOC(=O)c1[nH]c2c(c1Cc1ccccc1)C(=O)CC(c1ccccc1)C2 (centres undefined)	1%	-13%	11µM*	x	x	-4
Cc1ccc(C)c(NC(=S)Nc2cccnc2)c1	25µM*	10%	6%	-2%	0%	-4
SMILES	ClpP mod	HEK293 tox	GLP-1R inv ag	p53 reactivator	GLP1R ag	LDHA block
Cc1cccc(-c2cc(C(=O)NCc3ccccn3)c3ccccc3n2)c1	-1%	-24%	u	12%	11%	-12
CC(NC(=O)CCC1CCCCC1)C1CC2CCC1C2 (centres undefined)	x	x	x	x	x	2
C=CCN(c1ccccc1)S(=O)(=O)c1cccc(C(=O)NCC2CCCO2)c1 (centres undefined)	28µM*	4%	4%	17%	-2%	-9
O=C(COc1ccc(Cl)cc1Cl)OCC(=O)c1ccc[nH]1	-1%	2%	0%	u	0%	-12
O=C(c1ccco1)N(Cc1cc2ccccc2[nH]c1=O)C1CCCCC1	-13%	-18%	u	5%	0%	-3
CCOC(=O)c1sc(Nc2nc3c(OC)cccc3s2)cc1C	25µM*	60%	-23%	u	-30%	6
CCOc1ccc(OCC)c(S(=O)(=O)NCCOC23CC4CC(CC(C4)C2)C3)c1	0%	-13%	4µM*	4%	0%	-5
COc1ccc(C(=O)N/N=C/c2ccc3cccc(OCc4ccccc4)c3n2)cc1	3.2µM*	u	u	u	-9%	-5
CCOc1ccc(C(=O)NCC(=O)OCc2c(F)cccc2Cl)cc1OCC	-26%	4%	-11%	-11%	23%	1
CCC(=O)Oc1ccc2oc(=O)cc(C)c2c1	-6%	-5%	16%	u	-17%	-3
O=C(NCC1OCCc2ccccc21)c1cccc(Br)c1 (centres undefined)	x	x	x	x	x	-42*
CCN(CC)CCNc1ncnc2c1[nH]c1ccc(OC)cc12	x	x	x	15%	x	x
c1ccc(OCc2nn3c(-c4ccncc4)nnc3s2)cc1	1%	4%	2%	1%	2%	-2
CN(C)c1oc(-c2ccccc2Cl)nc1P(=O)(c1ccccc1)c1ccccc1	20µM*	1%	u	-6%	0%	-6
COc1ccc(CNC(=O)/C=C/c2ccc(S(=O)(=O)N3CCOCC3)cc2)cc1	x	5%	-1%	-2%	3%	-10
c1csc(C(c2nnnn2C2CCCCC2)N2CCCC3(CCCCC3)C2)c1 (centres undefined)	1%	2%	0%	-8%	-7%	-3
Cc1ccsc1C(=O)OCC(=O)NCc1ccco1	3.2µM*	-5%[7.66 µM]	15%[7.66 µM]	6%	-1%	-6
